In PubChem BioAssay (NCI):
About 83,000 compounds went through this panel and 20% of them were active in at least one assay; those are over-represented in the sample as a whole.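 For each line, cells grew in 96-well plates with the test compound present at a single concentration for 48 hours.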 Values without a mark were called inactive. The source made the active and inactive calls. The calls were made as follows: active = growth percent below 10; inactive = the rest.

Experiments:
Experiment in all cases: NCI-60 one-dose screen, 48 h (100 = growth as untreated, 0 = no growth, -100 = all killed)
Conditions in all cases: 10 µM unless noted
DU-145 prostate = tested on: DU-145 prostate
K-562 leukemia = tested on: K-562 leukemia
MALME-3M melanoma = tested on: MALME-3M melanoma
MDA-MB-231 breast = tested on: MDA-MB-231 breast
RXF 393 renal = tested on: RXF 393 renal
SF-268 CNS = tested on: SF-268 CNS
SF-295 CNS = tested on: SF-295 CNS
SF-539 CNS = tested on: SF-539 CNS
UACC-257 melanoma = tested on: UACC-257 melanoma
M14 melanoma = tested on: M14 melanoma
HCT-15 colon = tested on: HCT-15 colon
HT29 colon = tested on: HT29 colon
SNB-75 CNS = tested on: SNB-75 CNS
U251 CNS = tested on: U251 CNS
PC-3 prostate = tested on: PC-3 prostate
SK-MEL-5 melanoma = tested on: SK-MEL-5 melanoma
UACC-62 melanoma = tested on: UACC-62 melanoma
LOX IMVI melanoma = tested on: LOX IMVI melanoma
SK-MEL-28 melanoma = tested on: SK-MEL-28 melanoma
SNB-19 CNS = tested on: SNB-19 CNS

SMILES: CN1CCN(Cc2ccc(NC(=O)c3[nH]ncc3Nc3ncnc4[nH]ccc34)cc2)CC1
- growth (DU-145 prostate): 3.78% (active)
- growth (K-562 leukemia): 5.62% (active)
- growth (MALME-3M melanoma): -23.3% (active)
- growth (MDA-MB-231 breast): 0.311% (active)
- growth (RXF 393 renal): -70.2% (active)
- growth (SF-268 CNS): -6.72% (active)
- growth (SF-295 CNS): 9.36% (active)
- growth (SF-539 CNS): -65% (active)
- growth (UACC-257 melanoma): 15.7%
- growth (M14 melanoma): 0.163% (active)
- growth (HCT-15 colon): 15.6%
- growth (HT29 colon): 1.32% (active)
- growth (SNB-75 CNS): -39.1% (active)
- growth (U251 CNS): 7.23% (active)
- growth (PC-3 prostate): 5.02% (active)
- growth (SK-MEL-5 melanoma): -25.4% (active)
- growth (UACC-62 melanoma): 6.54% (active)
- growth (LOX IMVI melanoma): -67% (active)
- growth (SK-MEL-28 melanoma): 2.8% (active)

SMILES: O=S(=O)(Nc1ccc(F)c(Cl)c1)c1ccc(-c2cnc(C3CC3)o2)cc1
- growth (DU-145 prostate): 16.3%
- growth (K-562 leukemia): 15.4%
- growth (MALME-3M melanoma): 45%
- growth (MDA-MB-231 breast): 36.2%
- growth (RXF 393 renal): -9.55% (active)
- growth (SF-268 CNS): 52.2%
- growth (SF-295 CNS): 5.73% (active)
- growth (SF-539 CNS): -14.7% (active)
- growth (UACC-257 melanoma): 48.2%
- growth (M14 melanoma): 24.8%
- growth (HCT-15 colon): 22.3%
- growth (HT29 colon): -3.16% (active)
- growth (SNB-75 CNS): -14.4% (active)
- growth (SNB-19 CNS): 49.3%
- growth (PC-3 prostate): 24.9%
- growth (SK-MEL-5 melanoma): 6.59% (active)
- growth (UACC-62 melanoma): 28.3%
- growth (LOX IMVI melanoma): 42.8%
- growth (SK-MEL-28 melanoma): 62.5%

SMILES: CSc1[nH]c2ncnc(N)c2c1C#N
- growth (DU-145 prostate): 101%
- growth (K-562 leukemia): 84.6%
- growth (MALME-3M melanoma): 107%
- growth (MDA-MB-231 breast): 98.8%
- growth (RXF 393 renal): 151%
- growth (SF-268 CNS): 113%
- growth (SF-295 CNS): 105%
- growth (SF-539 CNS): 96.3%
- growth (UACC-257 melanoma): 124%
- growth (M14 melanoma): 95.1%
- growth (HCT-15 colon): 99%
- growth (HT29 colon): 97.9%
- growth (SNB-75 CNS): 82.5%
- growth (U251 CNS): 107%
- growth (PC-3 prostate): 110%
- growth (SK-MEL-5 melanoma): 99.9%
- growth (UACC-62 melanoma): 85.9%
- growth (LOX IMVI melanoma): 109%
- growth (SK-MEL-28 melanoma): 120%

SMILES: C=CC[N+]1(CC)CCN=C1CCCCCCCCCCCCCCCCC (configuration not stated)
- growth (DU-145 prostate): -100% (active)
- growth (K-562 leukemia): -66.9% (active)
- growth (MALME-3M melanoma): -46.4% (active)
- growth (MDA-MB-231 breast): -89.7% (active)
- growth (RXF 393 renal): -90.3% (active)
- growth (SF-268 CNS): -83.4% (active)
- growth (SF-295 CNS): -31.4% (active)
- growth (SF-539 CNS): -98.2% (active)
- growth (UACC-257 melanoma): -91.3% (active)
- growth (M14 melanoma): -99.8% (active)
- growth (HCT-15 colon): -88.6% (active)
- growth (HT29 colon): -100% (active)
- growth (SNB-75 CNS): -92.1% (active)
- growth (U251 CNS): -100% (active)
- growth (PC-3 prostate): -68.6% (active)
- growth (SK-MEL-5 melanoma): -100% (active)
- growth (UACC-62 melanoma): -86.1% (active)
- growth (LOX IMVI melanoma): -96.3% (active)
- growth (SK-MEL-28 melanoma): -76.1% (active)

SMILES: Nc1cc(-c2nc3sccn3c2-c2ccnc(NCCCNS(=O)(=O)c3ccc(F)cc3)n2)ccc1F
- growth (DU-145 prostate): 58.6%
- growth (K-562 leukemia): 26.8%
- growth (MALME-3M melanoma): 37.1%
- growth (MDA-MB-231 breast): 62.5%
- growth (RXF 393 renal): 52.1%
- growth (SF-268 CNS): 62%
- growth (SF-295 CNS): 67.5%
- growth (SF-539 CNS): 73.2%
- growth (UACC-257 melanoma): 57.9%
- growth (M14 melanoma): 31%
- growth (HCT-15 colon): 28.3%
- growth (HT29 colon): 17.8%
- growth (SNB-75 CNS): 68.7%
- growth (SNB-19 CNS): 88%
- growth (PC-3 prostate): 48.6%
- growth (SK-MEL-5 melanoma): 27.2%
- growth (UACC-62 melanoma): 21.2%
- growth (LOX IMVI melanoma): 34.1%
- growth (SK-MEL-28 melanoma): 50.7%

SMILES: COc1ccc(-n2c(C)nc3c(c(C)nn3-c3ccccc3)c2=O)cc1
- growth (DU-145 prostate): 0.999% (active)
- growth (K-562 leukemia): 8.9% (active)
- growth (MALME-3M melanoma): 63.7%
- growth (MDA-MB-231 breast): 31.9%
- growth (RXF 393 renal): 19.7%
- growth (SF-268 CNS): 30.3%
- growth (SF-295 CNS): 3.34% (active)
- growth (SF-539 CNS): -1.28% (active)
- growth (UACC-257 melanoma): 60%
- growth (M14 melanoma): 10.4%
- growth (HCT-15 colon): 7.97% (active)
- growth (HT29 colon): -15.6% (active)
- growth (SNB-75 CNS): 26.7%
- growth (SNB-19 CNS): 60.7%
- growth (PC-3 prostate): 26.7%
- growth (SK-MEL-5 melanoma): -17.1% (active)
- growth (UACC-62 melanoma): 51.6%
- growth (LOX IMVI melanoma): 16.6%
- growth (SK-MEL-28 melanoma): 67.4%

SMILES: OCCNCCNc1c2ccccc2nc2ccccc12
- growth (DU-145 prostate): 88.3%
- growth (K-562 leukemia): 69.8%
- growth (MALME-3M melanoma): 42.1%
- growth (MDA-MB-231 breast): 57.9%
- growth (RXF 393 renal): 102%
- growth (SF-268 CNS): 55.9%
- growth (SF-295 CNS): 95.4%
- growth (SF-539 CNS): 69.8%
- growth (UACC-257 melanoma): 102%
- growth (M14 melanoma): 90.9%
- growth (HCT-15 colon): 97.2%
- growth (HT29 colon): 58%
- growth (SNB-75 CNS): 93.3%
- growth (U251 CNS): 55.3%
- growth (PC-3 prostate): 87.5%
- growth (SK-MEL-5 melanoma): 88.4%
- growth (UACC-62 melanoma): 66.6%
- growth (LOX IMVI melanoma): 37.8%
- growth (SK-MEL-28 melanoma): 114%

SMILES: COc1c(Cl)cc(Cl)cc1Cl
- growth (DU-145 prostate): 111%
- growth (K-562 leukemia): 96.2%
- growth (MALME-3M melanoma): 143%
- growth (MDA-MB-231 breast): 92.2%
- growth (RXF 393 renal): 121%
- growth (SF-268 CNS): 107%
- growth (SF-295 CNS): 103%
- growth (SF-539 CNS): 111%
- growth (UACC-257 melanoma): 122%
- growth (M14 melanoma): 116%
- growth (HCT-15 colon): 116%
- growth (HT29 colon): 108%
- growth (SNB-75 CNS): 116%
- growth (SNB-19 CNS): 103%
- growth (PC-3 prostate): 111%
- growth (SK-MEL-5 melanoma): 109%
- growth (UACC-62 melanoma): 100%
- growth (LOX IMVI melanoma): 107%
- growth (SK-MEL-28 melanoma): 127%
